Assay [1] concerns the target human Serotonin, 5-Hydroxytryptamine Receptor 5A (5HT5A), HTR5A (gene 3361) (UniProt P47898). Description: NVS_GPCR_h5HT5A: NovaScreen (NVS) G Protein-Coupled Receptor Assay for human Serotonin, 5-Hydroxytryptamine Receptor 5A (5HT5A) (AID 2283251). A digest of the protocol:
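Membranes from HEK293 cells, radioligand binding read by filtration and scintillation after 1 h. Single-concentration duplicate testing at 25 uM, then concentration-response for actives; positive-direction fitting relative to DMSO.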

For assay [2], the target named is guinea pig Opioid, Kappa 1 Receptor (OpiateK), OPRK1 (gene 100135587) (UniProt P41144). Kind of assay: NVS_GPCR_gOpiateK: NovaScreen (NVS) G Protein-Coupled Receptor Assay for guinea pig Opioid, Kappa 1 Receptor (OpiateK) (AID 2283252).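 Note: active means reduced radioligand binding relative to DMSO.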 The procedure, abridged:
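Radioligand binding to kappa opioid receptor in guinea pig cerebellar membranes, read by filtration and scintillation at 2 h. Compounds first tested in duplicate at 25 uM, then actives in concentration series; signal loss fitted against DMSO.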

For assay [3], the target named is human Serotonin, 5-Hydroxytryptamine Receptor 6 (5HT6), HTR6 (gene 3362) (UniProt P50406). Kind of assay: NVS_GPCR_h5HT6: NovaScreen (NVS) G Protein-Coupled Receptor Assay for human Serotonin, 5-Hydroxytryptamine Receptor 6 (5HT6) (AID 2283253). The procedure, abridged: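 Filter scintillation counting of radioligand displacement from HEK293-expressed 5HT6, 1 hour post-dose, with loss of signal relative to DMSO. Single 25 uM duplicates first, with concentration series for confirmation.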
human Serotonin, 5-Hydroxytryptamine Receptor 6 (5HT6), HTR6 (gene 3362), sequence (P50406 whole entry, looked up): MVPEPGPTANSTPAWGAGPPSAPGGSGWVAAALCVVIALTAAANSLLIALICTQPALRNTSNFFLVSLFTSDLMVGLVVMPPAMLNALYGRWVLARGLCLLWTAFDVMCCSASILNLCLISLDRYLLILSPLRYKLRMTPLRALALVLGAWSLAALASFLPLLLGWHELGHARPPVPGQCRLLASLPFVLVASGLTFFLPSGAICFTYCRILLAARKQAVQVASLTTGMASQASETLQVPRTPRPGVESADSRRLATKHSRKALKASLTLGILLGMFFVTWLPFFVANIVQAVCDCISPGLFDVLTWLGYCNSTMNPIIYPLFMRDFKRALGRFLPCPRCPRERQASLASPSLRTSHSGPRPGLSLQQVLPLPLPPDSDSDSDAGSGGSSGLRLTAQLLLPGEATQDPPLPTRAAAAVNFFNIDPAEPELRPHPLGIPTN

The target in assay [4] is human Serotonin, 5-Hydroxytryptamine Receptor 7 (5HT7), HTR7 (gene 3363) (UniProt P34969). Kind of assay: NVS_GPCR_h5HT7: NovaScreen (NVS) G Protein-Coupled Receptor Assay for human Serotonin, 5-Hydroxytryptamine Receptor 7 (5HT7) (AID 2283255).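 Note: hits reduce specific radioligand binding relative to DMSO.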 The procedure, abridged:
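Filter-bound radioactivity counted after 1 h, with loss of specific radioligand binding fitted against DMSO. Membrane protein came from CHO cells expressing human 5HT7. Chemicals were tested first at 25 uM in duplicate, then in concentration series if active.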

The subject of assay [5] is guinea pig Muscarinic, Peripheral (Mperiperal) Receptor, Non-selective Binding, gene 100379235. Description: NVS_GPCR_gMPeripheral_NonSelective: NovaScreen (NVS) G Protein-Coupled Receptor Assay for guinea pig Muscarinic, Peripheral (Mperiperal) Receptor, Non-selective Binding (AID 2283250). A digest of the protocol: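 Screened in duplicate at 25 uM, hits retested in concentration series to 50 uM max, using bladder membrane radioligand displacement from guinea pig. Filtration and scintillation counting 1 h post-dose, fitted relative to DMSO.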

Assay [6] has as its target bovine Dopamine Receptor (DR), Non-selective Binding, DRD1 (gene 281125) (UniProt Q95136). Description: NVS_GPCR_bDR_NonSelective: NovaScreen (NVS) G Protein-Coupled Receptor Assay for bovine Dopamine Receptor (DR), Non-selective Binding (AID 2283241). The procedure, abridged:
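Filter-based radioligand binding with bovine striatal membrane, incubated 1 h; DMSO as negative baseline. Initial duplicate single-point test at 25 uM preceded concentration series for actives.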

Assay [7] addresses rat Monoamine Oxidase, MAO-B, Peripheral (MAOBP), Maob (gene 25750) (UniProt P19643). Kind of assay: NVS_ENZ_rMAOBP: NovaScreen (NVS) Enzymatic Assay for rat Monoamine Oxidase, MAO-B, Peripheral (MAOBP) (AID 2283242).
The subject of assay [8] is guinea pig Leukotriene B4 Receptor (LTB4), gene 100379538. Description: NVS_GPCR_gLTB4: NovaScreen (NVS) G Protein-Coupled Receptor Assay for guinea pig Leukotriene B4 Receptor (LTB4) (AID 2283247). The procedure, abridged: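 Membranes from guinea pig spleen incubated 2 h with radioligand and compound; bound counts measured by filtration and scintillation. Screened first at 25 uM in duplicate, then actives titrated to a 50 uM top concentration relative to DMSO.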

The target of assay [9] is human Adenosine A1 Receptor (AdoRA1), ADORA1 (gene 134) (UniProt P30542). Kind of assay: NVS_GPCR_hAdoRA1: NovaScreen (NVS) G Protein-Coupled Receptor Assay for human Adenosine A1 Receptor (AdoRA1) (AID 2283254). A digest of the protocol:
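Hum. cortical membranes + radioligand, cmpd 1 h; filtration, scintillation count. Readout = decrease vs DMSO. Primary 25 uM dup; hits → conc. series.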

Assay [10] relates to rat Monoamine Oxidase, MAO-A, Central (MAOAC), gene 29253. Kind of assay: NVS_ENZ_rMAOAC: NovaScreen (NVS) Enzymatic Assay for rat Monoamine Oxidase, MAO-A, Central (MAOAC) (AID 2283243).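 Note: potency refers to inhibition seen as signal drop below DMSO baseline.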 The procedure, abridged:
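Scintillation read-out of MAO-A activity in rat brain lysate, 1.5 h post-dosing. Primary single-concentration screen: 25 uM, duplicate; actives re-tested in concentration series. DMSO = negative control/baseline.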

Records with an inconclusive call do not appear. Activity calls are given as the source filed them. Rule for the calls: active = hit-call score of the fitted dose curve at least 0.9, where 1 is the maximum; inconclusive = response in the unintended direction; inactive = score below 0.9.

The values below come from PubChem BioAssay (EPA / NIEHS).

human Serotonin, 5-Hydroxytryptamine Receptor 7 (5HT7), HTR7 (gene 3363), sequence (P34969 whole entry, looked up): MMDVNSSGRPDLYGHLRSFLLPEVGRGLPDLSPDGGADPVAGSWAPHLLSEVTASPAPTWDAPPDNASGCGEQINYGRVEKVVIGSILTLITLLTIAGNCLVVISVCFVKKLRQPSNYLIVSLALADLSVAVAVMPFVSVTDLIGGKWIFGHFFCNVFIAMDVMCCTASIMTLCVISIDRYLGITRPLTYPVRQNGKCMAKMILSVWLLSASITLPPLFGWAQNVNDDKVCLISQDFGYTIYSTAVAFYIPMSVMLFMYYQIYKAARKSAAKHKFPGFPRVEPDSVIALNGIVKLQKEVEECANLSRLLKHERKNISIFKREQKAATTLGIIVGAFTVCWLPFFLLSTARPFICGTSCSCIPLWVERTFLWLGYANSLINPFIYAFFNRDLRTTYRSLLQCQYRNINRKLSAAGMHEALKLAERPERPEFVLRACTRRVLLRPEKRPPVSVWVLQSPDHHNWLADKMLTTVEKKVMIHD
human Adenosine A1 Receptor (AdoRA1), ADORA1 (gene 134), sequence (P30542 whole entry, looked up): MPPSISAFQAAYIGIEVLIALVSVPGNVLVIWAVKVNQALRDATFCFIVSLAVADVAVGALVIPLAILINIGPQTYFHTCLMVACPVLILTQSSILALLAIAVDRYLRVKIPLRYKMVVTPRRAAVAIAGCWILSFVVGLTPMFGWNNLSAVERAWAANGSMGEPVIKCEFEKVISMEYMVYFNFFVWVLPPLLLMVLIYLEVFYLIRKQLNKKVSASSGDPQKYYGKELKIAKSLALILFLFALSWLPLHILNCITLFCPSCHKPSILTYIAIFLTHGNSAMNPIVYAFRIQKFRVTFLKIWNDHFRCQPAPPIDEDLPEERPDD
guinea pig Opioid, Kappa 1 Receptor (OpiateK), OPRK1 (gene 100135587), sequence (P41144 whole entry, looked up): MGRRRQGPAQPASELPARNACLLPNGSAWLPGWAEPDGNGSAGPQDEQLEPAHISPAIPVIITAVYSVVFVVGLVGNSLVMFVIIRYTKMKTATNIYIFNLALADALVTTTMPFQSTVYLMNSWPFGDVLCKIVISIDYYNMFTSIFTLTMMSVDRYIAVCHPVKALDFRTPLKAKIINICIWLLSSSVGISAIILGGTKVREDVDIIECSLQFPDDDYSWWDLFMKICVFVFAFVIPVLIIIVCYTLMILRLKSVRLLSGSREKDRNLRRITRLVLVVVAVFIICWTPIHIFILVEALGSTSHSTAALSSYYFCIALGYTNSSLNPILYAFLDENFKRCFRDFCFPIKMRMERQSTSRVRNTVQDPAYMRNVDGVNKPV
human Serotonin, 5-Hydroxytryptamine Receptor 5A (5HT5A), HTR5A (gene 3361), sequence (P47898 whole entry, looked up): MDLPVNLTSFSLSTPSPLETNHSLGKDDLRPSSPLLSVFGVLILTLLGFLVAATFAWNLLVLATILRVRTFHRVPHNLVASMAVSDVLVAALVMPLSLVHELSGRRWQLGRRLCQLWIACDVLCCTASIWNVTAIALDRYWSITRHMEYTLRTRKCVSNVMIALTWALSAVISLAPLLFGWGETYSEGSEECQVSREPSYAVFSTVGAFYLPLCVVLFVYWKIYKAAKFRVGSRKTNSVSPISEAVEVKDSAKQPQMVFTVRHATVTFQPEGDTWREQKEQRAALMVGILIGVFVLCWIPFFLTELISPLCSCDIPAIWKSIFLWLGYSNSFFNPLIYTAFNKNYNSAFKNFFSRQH
rat Monoamine Oxidase, MAO-B, Peripheral (MAOBP), Maob (gene 25750), sequence (P19643 whole entry, looked up): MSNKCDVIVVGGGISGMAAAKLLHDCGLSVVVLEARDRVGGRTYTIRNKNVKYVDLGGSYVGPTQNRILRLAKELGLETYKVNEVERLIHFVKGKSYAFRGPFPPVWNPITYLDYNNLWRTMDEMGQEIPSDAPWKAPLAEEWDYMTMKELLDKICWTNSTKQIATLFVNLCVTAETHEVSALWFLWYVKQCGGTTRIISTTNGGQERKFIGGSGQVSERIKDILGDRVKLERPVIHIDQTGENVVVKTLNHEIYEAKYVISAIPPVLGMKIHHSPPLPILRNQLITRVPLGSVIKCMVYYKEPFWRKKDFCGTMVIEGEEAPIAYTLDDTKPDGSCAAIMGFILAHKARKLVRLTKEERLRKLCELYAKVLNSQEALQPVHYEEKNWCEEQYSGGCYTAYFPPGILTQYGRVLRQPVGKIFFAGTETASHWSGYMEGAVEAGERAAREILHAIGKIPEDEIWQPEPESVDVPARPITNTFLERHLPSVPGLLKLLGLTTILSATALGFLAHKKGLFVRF
bovine Dopamine Receptor (DR), Non-selective Binding, DRD1 (gene 281125), sequence (Q95136 whole entry, looked up): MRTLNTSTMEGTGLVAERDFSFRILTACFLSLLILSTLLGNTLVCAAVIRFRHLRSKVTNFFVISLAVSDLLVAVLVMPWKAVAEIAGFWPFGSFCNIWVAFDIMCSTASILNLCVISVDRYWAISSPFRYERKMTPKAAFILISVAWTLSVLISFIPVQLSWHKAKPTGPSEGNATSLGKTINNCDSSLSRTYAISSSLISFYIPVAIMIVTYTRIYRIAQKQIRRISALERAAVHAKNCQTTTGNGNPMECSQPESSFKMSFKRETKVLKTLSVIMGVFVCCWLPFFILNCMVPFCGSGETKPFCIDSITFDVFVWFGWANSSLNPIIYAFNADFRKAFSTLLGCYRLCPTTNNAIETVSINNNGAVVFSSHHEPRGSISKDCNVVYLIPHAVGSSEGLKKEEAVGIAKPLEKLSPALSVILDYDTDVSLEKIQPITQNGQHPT

Usually AC50 stands for the midpoint of the concentration-response curve, whichever way the signal moves. As to `CCCCC(O)(Cn1cncn1)c1ccc(Cl)cc1Cl` (stereo not drawn), the call in [1] and in [3] was inactive. The AC50 in [2] was 17.8 µM (active); in assay [4] it was 16.6 µM (active).
As to `Cn1c(-c2ccccc2)cc(-c2ccccc2)[n+]1C`, the values for the AC50 in assay [5], in assay [2] and in [4] were 6.52 µM (active), 12 µM (active) and 14.8 µM (active), respectively.
As to `OC(c1ccc(Cl)cc1)(c1ccc(Cl)cc1)C(Cl)(Cl)Cl`, the compound was called inactive in assay [1] and in assay [4].
In the case of `CCCN(CC)CC1COC2(CCC(C(C)(C)C)CC2)O1` (stereo not drawn), the compound was called inactive in [6], in assay [7] and in assay [5]. The figures for the AC50 in assay [2] and in assay [4] were 14.3 µM (active) and 8 µM (active), respectively.
Turning to `CC1(C)C(C=C(Cl)Cl)C1C(=O)OC(C#N)c1cccc(Oc2ccccc2)c1` (stereo not drawn), in assay [1], the call was inactive. Also, the AC50 in [4] is 6.91 µM (active).
`C=C(C)CN(CC)c1c([N+](=O)[O-])cc(C(F)(F)F)cc1[N+](=O)[O-]`: the compound was called inactive in assay [8].
For the compound `CCOc1cc(C(C)(C)C)ccc1C1COC(c2c(F)cccc2F)=N1` (stereo not drawn), the outcome in assay [9] was inactive.
Turning to `COP(=S)(OC)Oc1ccc([N+](=O)[O-])c(C)c1`, in assay [10], the result was inactive.
`CO/N=C(/C1=NOCCO1)c1ccccc1Oc1ncnc(Oc2ccccc2Cl)c1F`: the outcome in assay [1], in [2] and in assay [9] was inactive.
As to `O=C(Nc1ccccc1-c1ccc(Cl)cc1)c1cccnc1Cl`, in assay [7], the outcome was inactive.
Turning to `Cc1cc(C)nc(Nc2ccccc2)n1`, in assay [10], the compound was classed as inactive.
On to `Nc1cnn(-c2ccccc2)c(=O)c1Cl`, for which the AC50 in assay [9] was 8.18 µM (active).
For `CN/C(=N\[N+](=O)[O-])NCc1cnc(Cl)s1`, the outcome in [1] was inactive.
With `CC(C)=CC1C(C(=O)OCc2coc(Cc3ccccc3)c2)C1(C)C` (stereo not drawn), the result in assay [6] and in [4] was inactive. Also, the half-maximal activity concentration (AC50) in assay [8] was 6.5 µM (active); in assay [1], 25 µM (active).
With `COP(=O)(OC)O/C(C)=C/C(=O)N(C)C`, the compound was called inactive in [5].
The same measure, in the same setting: the value for `CCOc1nc(F)cc2nc(S(=O)(=O)Nc3c(Cl)cccc3Cl)nn12` was “inactive”.
As to `Nc1c(Cl)c(F)nc(OCC(=O)O)c1Cl`, in assay [10], the half-maximal activity concentration (AC50) was 46.8 µM (active).
